Coupling enz: qHTS Assay for Inhibitors of Fructose-1,6-bisphosphate Aldolase from Giardia Lamblia: Coupling assay counterscreen. hit rate 0.67% among 290,000. coupling enzyme system counterscreen, AmpLite Red fluorescence. activity change, negative = inhibition, % at 58.2 µM, hits read low; in the data active = activity change below about -30%
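Coupling enzymes only (glyceraldehyde-3-phosphate) + compound, at 57.5 uM final, 10 min RT; add substrate/coupling/AmpLite Red mix, 20 min RT; fluorescence ex 525/em 598 nm. Actives flag coupling-system interference.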
ELG1 DNA repair: qHTS screen for small molecules that inhibit ELG1-dependent DNA repair in human embryonic kidney (HEK293T) cells expressing luciferase-tagged ELG1; HEK293T ELG1-luciferase reporter, luminescence, 16 h; DNA damage induced by 5-fluorouridine; Potency, µM (highest dose often 46.1 µM), without a hit: top-dose activity change, negative = inhibition, most hits filed as inhibitors; hit rate 2.3% among 330,000; also: potency is read from the fitted curve at half-maximal effect; nearly all actives have a fitted effect of over 55% in size
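Reporter activity after DNA damage by 5-fluorouridine is monitored. Compound-treated cells incubate 16 hr at 37 °C, then ONE-Glo is added for 30 min before luminescence reading.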
TSHR antag: Antagonists of the Thyroid Stimulating Hormone Receptor: HTS campaign. Thyrotropin receptor (Homo sapiens), P16473. TSHR-expressing cells, TSH-stimulated cAMP HTRF, 2 h; stronger effect = lower value. activity change, negative = inhibition, % at 11.5 µM. hit rate 0.2% among 330,000;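 active = activity change below a set negative limit, meaning inhibition stronger than a set level, cut at about -70% in these data; inconclusive = activity change between two set negative limits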
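TSHR-expressing cells, 200/well, pre-treated with compound, then stimulated with EC80 TSH (4nM final) for 2 hours at 37 deg C. cAMP measured by competitive HTRF: anti-cAMP cryptate antibody in lysis buffer plus cAMP-d2, read after 30 minutes at room temperature.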
RORgamma inh: qHTS for inhibitors of ROR gamma transcriptional activity; Drosophila S2 Gal4-RORgamma UAS-luciferase reporter, 20 h; Potency, µM (doses to about 53.6 µM), without a hit: at the top dose activity change, negative = inhibition, usual class: inhibitors; hit rate 5.4% among 310,000; AID 2551, 2010; also: potency is read from the fitted curve at half-maximal effect; nearly all actives have a fitted effect of over 60% in size
Target sequence (P51450 whole entry, looked up, the tested form may be a part): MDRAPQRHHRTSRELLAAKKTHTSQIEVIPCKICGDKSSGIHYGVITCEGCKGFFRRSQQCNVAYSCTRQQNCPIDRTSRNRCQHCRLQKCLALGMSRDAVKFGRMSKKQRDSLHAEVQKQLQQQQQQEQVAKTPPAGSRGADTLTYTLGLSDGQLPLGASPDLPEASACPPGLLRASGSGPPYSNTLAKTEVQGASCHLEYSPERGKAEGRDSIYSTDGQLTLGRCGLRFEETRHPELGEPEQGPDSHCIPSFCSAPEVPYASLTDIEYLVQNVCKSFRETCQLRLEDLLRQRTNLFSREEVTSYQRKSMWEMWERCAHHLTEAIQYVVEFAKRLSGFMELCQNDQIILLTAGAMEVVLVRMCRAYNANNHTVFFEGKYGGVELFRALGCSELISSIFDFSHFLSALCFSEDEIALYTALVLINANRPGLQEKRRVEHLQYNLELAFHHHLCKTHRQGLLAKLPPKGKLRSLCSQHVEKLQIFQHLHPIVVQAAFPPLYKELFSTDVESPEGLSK
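Drosophila Schneider cells stably carrying a metallothionein-driven Gal4 DBD–ROR gamma fusion and a UAS-Photinus luciferase reporter were exposed to compound for 1 hr, then induced with copper sulfate (700 uM final) for 20 hr at ambient temperature before luminescence reading.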
VP16 counter: VP16 counterscreen qHTS for inhibitors of ROR gamma transcriptional activity; AID 2546, 2010; Potency, µM (highest dose often 53.6 µM), for inactives: top-dose activity, negative = inhibition, usual class: inhibitors; Drosophila S2 Gal4-VP16 UAS-luciferase, luminescence, 20 h; hit rate 3.5% among 310,000;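 also: Gal4-VP16 expression switched on by copper sulfate through the metallothionein promoter; potency is read from the fitted curve at half-maximal effect; nearly all actives have a fitted effect of over 50% in size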
* = called active by the depositor; u = inconclusive; x = no result given; [ ] = dose if it differs, or a comment. The list is not random: actives were taken first. Their share in the collection is about 8%. Unless noted, calls follow the shape of the dose curve; as a rule, active = well fitted curve in the direction sought with a large enough effect; inconclusive = small, poorly fitted or top-dose-only effect, or another doubt; inactive = no such curve, though single readings can be large; an effect the other way counts as inactive or inconclusive. % is scaled to controls: 0 for no effect and ±100 for the full control effect.

SMILES | Coupling enz | ELG1 DNA repair | TSHR antag | RORgamma inh | VP16 counter
OC1(c2ccc(Cl)c(C(F)(F)F)c2)CCN(CCCC(c2ccc(F)cc2)c2ccc(F)cc2)CC1 | -9 | x | x | 13µM* | 10µM*
Cn1nc(CC(=O)Nc2ccc(N3CCN(C(=O)OC(C)(C)C)CC3)cc2)c2ccccc2c1=O | -1 | u | -36 | u | 2.5µM*
CC(=O)Nc1ccc(NC(=O)Cn2cnc3c(cnn3C(C)(C)C)c2=O)cc1 | 0 | u | 0 | -27%[0.365 µM] | x
C/C(=N/NC(=O)c1ccc2c(c1)OCO2)c1ccc(NC(=O)C(F)(F)F)cc1 | 2 | u | 4 | -45% | -4%
CSc1nc2oc3c(c2c2nncn12)CC(C)(C)SC3 | -20 | 4% | 35 | -99% | 13µM*
O=c1[nH]c(CN2CCN(S(=O)(=O)c3ccccc3C(F)(F)F)CC2)nc2sc3c(c12)CCCC3 | -7 | 16µM* | 27 | 40% | -17%
Cc1ccc(-c2c[n+](Cc3cccc(Cl)c3)c3n2CCC3)cc1 | 0 | 10µM* | -6 | u | -2%
CC1CCCN(C(=S)Nc2ccc(S(=O)(=O)N3CCCCC3)cc2)C1 (stereo not given) | 1 | u | 2 | u | -11%
CC(C)(C(=O)N[C@H](CO)c1ccccc1)C(=O)N[C@H](CO)c1ccccc1 | 0 | 1% | -2 | 2µM* | 5%
CN(CC(=O)Nc1ccc(Cl)c(S(=O)(=O)N2CCOCC2)c1)C(=O)c1ccc(C#N)cc1 | x | u | -1 | x | x
CC[C@H](Cc1c(I)cc(I)c(N)c1I)C(=O)O | 1 | x | x | -2%[2.98 µM] | -12%[17 µM]
COc1cccc(-c2oc3ccccc3c(=O)c2O)c1 | -1 | x | x | 6.3µM* | 7.9µM*
CCOc1ccc(-n2c(N)c(C(=O)NCc3ccco3)c3nc4ccccc4nc32)cc1 | 0 | -20% | -8 | u | 1%
CCOC(=O)C1(Cc2ccc(OC)cc2)CCN(S(C)(=O)=O)CC1 | -3 | -19% | -26 | 33% | 0%
O=C(Nc1cccc2ccccc12)c1ccccc1 | -2 | u | -82* | 1% | 1%
COC(=O)N/N=C/C1=C[N+](=O)c2ccccc2[N+]1=O | 0 | x | x | 19% | 8%
Cc1c(Cl)cccc1NC(=S)NNc1ncc(C(F)(F)F)cc1Cl | 1 | u | -5 | 16µM* | u
COc1cccc(NC(=O)c2cc3ccccc3o/c2=N\O)c1 | -1 | u | -13 | 8.9µM* | 20µM*
Cc1cccc(/C=N/n2c(-c3ccccn3)n[nH]c2=S)c1 | -3 | u | -1 | u | 18µM*
COc1ccc(NCC(=O)Nc2ccc(C#N)cc2)cc1Cl | 4 | 26µM* | 1 | 24% | -13%
COc1ccc(C(=O)NC(=S)N2CCC(C)CC2)cc1Br | x | 15% | 30 | 0.63µM* | 0.89µM*
Cc1nnc(NC(=O)CN2CCN(Cc3ccccc3Cl)CC2)s1 | -1 | -1% | 8 | -24% | -5%
CC1Cc2ccccc2N1C(=S)NC(=O)C1(C)CC1(Cl)Cl (stereo not given) | 2 | -16% | 1 | 0.63µM* | 2.2µM*
S=C(Nc1ccccc1)Nc1ccc(Cl)cn1 | 0 | u | 7 | 3% | -14%
CCCCCCCC1=CC2=C(Cl)C(=O)C(C)(OC(C)=O)C(=O)C2=CN1C (stereo not given) | -29 | x | x | -3% | -4%
SMILES | Coupling enz | ELG1 DNA repair | TSHR antag | RORgamma inh | VP16 counter
COc1ccc(Cl)cc1NC(=O)NCc1ccccn1 | -2 | 9% | 21 | 28% | -3%
CCOc1ccc2ncc(S(=O)(=O)c3ccc(C)cc3)c(N3CCC4(CC3)OCCO4)c2c1 | -3 | 18µM* | 12 | u | -1%
CC(=O)c1cccc(OCC(=O)c2cc(C)n(-c3cc(C)on3)c2C)c1 | -34* | u | -10 | u | u
O=C(N/N=C/c1ccccn1)c1ccncc1 | 0 | u | 2 | 1% | 3%
Cn1c(SCc2cccc(C#N)c2)nc2ccccc2c1=O | -1 | u | -21 | u | u
Cc1nn(-c2ccccc2)c(Cl)c1C(=O)NCc1ccccc1F | 1 | -10% | -4 | 1% | -15%
COc1ccc(N2CSC3=C(C#N)C(c4cccs4)CC(=O)N3C2)cc1 (stereo not given) | -49* | 27% | 13 | 17%[10 µM] | u
CCC(Sc1nc(-c2ccccc2)c(-c2ccccc2)[nH]1)C(=O)O (stereo not given) | 8 | 8% | -8 | 18% | -3%
NNC(=O)c1cc2c(ccc3ccccc32)o1 | -3 | 15% | 14 | -39% | -8%[10 µM]
O=C(CNS(=O)(=O)c1ccc(Br)s1)NCC1COc2ccccc2O1 (stereo not given) | 4 | -22% | -7 | -17% | 13µM*
CN(CC(=O)Nc1ccc(F)c(F)c1F)C(=O)c1n[nH]c(=O)c2ccccc12 | x | 2% | 19 | x | x
C=CCN1C(=O)/C(=C/c2ccc(OC(C)=O)c(OCC)c2[N+](=O)[O-])SC1=S | -18 | u | -92* | u | u
C/C(=N\Nc1cc(C)nc(-c2ccccc2)n1)c1cccc([N+](=O)[O-])c1 | -1 | 15µM* | -45 | u | -6%
CC(C)CC(=O)NC(=S)Nc1ccccc1C(F)(F)F | 0 | -10% | -1 | 5.6µM* | u
C/C(=N\NC(=O)c1ccc(Cl)cc1)c1cccc(NC(=O)C(C)C)c1 | -1 | -4% | -4 | 11µM* | -6%
Cc1ccc(N2C(=O)[C@@H]3[C@H](C2=O)C2c4ccccc4C=NN2[C@@H]3C(=O)c2ccc(Cl)cc2)cc1 (stereo not given in full) | 0 | -14% | 0 | 13% | -1%
COc1ccc2ccc3c(c2c1)N=C[C@]1(O3)N(C)c2ccccc2C1(C)C | -67* | -2% | -1 | 13µM* | u
O=C(Nc1nc(-c2ccccn2)cs1)C12CC3CC(CC(O)(C3)C1)C2 | -4 | u | -6 | u | -29%
CCOCCCNC(=S)NNC(=O)CCn1nc(C)c(Br)c1C | 2 | -2% | -18 | 1.4µM* | 3.2µM*
COc1ccc2c(c1)-c1c(ssc1=S)C(C)(C)N2 | -1 | 2.6µM* | 14 | -22% | -18%
COCCN(CC1CCCN(C2Cc3ccccc3C2)C1)C(=O)CCC(N)=O (stereo not given) | 2 | -19% | 8 | -18% | -2%
O=C(Nc1ccc(-c2noc(CCc3ccccc3)n2)cc1)c1cccnc1 | -8 | 23µM* | -22 | 5% | 5%

Screening results: PubChem BioAssay, National Center for Advancing Translational Sciences (NCATS)
